# Shown is part of a subset that was picked to be rich in hits.
# Algae TAG accum: inducers of TAG accumulation in Chlamydomonas, primary screen, qHTS, Chlamydomonas reinhardtii; 44,000 tested, 0.84% active; calls only at 10 µM (by protocol); Nile Red fluorescence, 72 h; call rule not given here;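 further: hits raise Nile Red signal meaning more stored TAG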
# The depositor's hits bear a star; i = inactive; + = active, no number.
SMILES,Algae TAG accum
O=[N+]([O-])c1cccc(CN2CCN(C3CCCC3)CC2)c1,i
Cc1ccc(-c2nnc(-c3ccccc3Cl)o2)cc1,i
O=S(=O)(c1ccc(F)cc1)n1cccc1,+
Cc1c(C)n(O)[n+]([O-])c1-c1ccccc1,i
CC(=O)Nc1nc(-c2ccc(NC(=O)c3ccccc3)cc2)cs1,i
O=C(COc1ccc(Cl)cc1)Nc1nccs1,i
Cc1ccc(OCC(O)CN2CCN(Cc3ccccc3)CC2)cc1C (stereo not given),i
Cc1cccc(NC(=O)Cc2ccc(-c3ccccc3)cc2)c1C,i
C=CCn1c(SCC(=O)O)nnc1-c1ccc([N+](=O)[O-])cc1,+
Cc1cc(C)n(CC(O)COc2ccc(C(C)C)c(C)c2)n1 (stereo not given),i
CCOC(=O)N1CCN(CC(O)COCCC23CC4CC(CC(C4)C2)C3)CC1 (stereo not given),i
Cc1c(NC(=O)c2c(F)c(F)c(F)c(F)c2F)c(=O)n(-c2ccccc2)n1C,+
Cc1ccc(-c2csc(NC(=O)c3ccc(Cl)cc3[N+](=O)[O-])n2)c(C)c1,i
COc1ccc2nc(NC(=O)CSc3nnc4n(N)cnn34)sc2c1,i
CN(C)Cc1cc(Cl)ccc1O,i
Cc1cc(N2CCCCC2)nc(N)n1,i
O=C(Nc1cccc2c1CCCC2)C(Cl)Cl,i
Cc1ccc(NC(=O)CN(c2cccc(C)c2C)S(C)(=O)=O)cc1,i
CN(C(=O)c1ccc([N+](=O)[O-])cc1)c1ccccc1,i
CCOc1ccc(C(=O)N2CCN(CC)CC2)cc1,i
C=CCOc1c(Br)cc(C=O)cc1OC,i
O=C(c1ccc(F)cc1)N1CCN(Cc2ccc([N+](=O)[O-])cc2)CC1,i
COc1ccccc1N1CCN(C2CCN(Cc3ccc4c(c3)OCO4)CC2)CC1,i
COc1ccc(N2CCN(Cc3cc(OC)cc(OC)c3)CC2)cc1,i
COc1ccc(C(=O)N2CCN(C3C4CC5CC(C4)CC3C5)CC2)cc1 (stereo not given),i
SMILES,Algae TAG accum
CN1CCN(CCCOc2ccc(Cl)c(Cl)c2)CC1,i
O=[N+]([O-])c1ccc(CN2CCN(C3CCCC3)CC2)cc1,+
CC(Oc1ccccc1F)C(=O)Nc1ccc([N+](=O)[O-])cc1 (stereo not given),i
Brc1ccccc1OCCCN1CCOCC1,i
C=CCn1c(SCC(=O)O)nnc1-c1ccc(Cl)cc1,i
O=[N+]([O-])c1ccccc1OCCCN1CCOCC1,i
Cc1ccc(C(=O)Nc2cccc(C)c2C)c(Cl)c1,i
C=CCc1ccccc1OCC(O)CN1CCC(C)CC1 (stereo not given),i
COc1cc(OC)cc(C(=O)N2CCN(c3ccccn3)CC2)c1,i
COc1cc(C=O)ccc1OCCOc1ccccc1F,i
CC(=O)C1=C(C)NC(SCC(=O)c2ccc(F)cc2)=C(C#N)C1c1ccccc1 (stereo not given),i
CCc1ccc(CN(C)C2CCN(C)CC2)cc1,+
C=CCc1cc(C)ccc1OCCN1CCN(C)CC1,i
Cc1cc(NC(=O)C(=O)NCCN2CCN(C(=O)c3ccco3)CC2)ccc1Br,i
COc1ccc(NC(=O)c2cc(OC)c(OC)c(OC)c2)cc1,i
COc1cccc(CN2CCN(c3ccccn3)CC2)c1OC,i
Cc1ccc(C)c(N2CCN(Cc3ccc(C)s3)CC2)c1,i
Cc1ccc(OCCCCN2CCCCC2)c(C)c1,+
Cc1cc(C=O)c(C)n1-c1ccc(O)cc1,i
N#C/C(=C/c1ccccn1)c1ccc([N+](=O)[O-])cc1,i
CC(=O)C1=C(C)NC(SCC(=O)c2ccc(C)c(C)c2)=C(C#N)C1c1sccc1C (stereo not given),i
Cc1ccc2nc(NC(=O)C3CCCCC3C(=O)O)sc2c1 (stereo not given),i
O=C(Nc1cccc([N+](=O)[O-])c1)c1ccccc1I,i
CCOc1ccc(OCCOCCN2CCCC2)cc1,i
CCc1ccc(OCCOCCN2CCOCC2)cc1,+
SMILES,Algae TAG accum
NC(=O)c1cc(NC(=O)c2ccco2)ccc1N1CCOCC1,i
COc1ccc(NC(=O)c2cc([N+](=O)[O-])ccc2N2CCOCC2)cc1,i
COc1ccc(NC(=O)c2ccc(NC(C)=O)cc2)c(OC)c1,i
Clc1ccc(N2CCN(Cc3ccsc3)CC2)cc1,+
CCC(C)c1ccc(OCCCN2CCN(C)CC2)cc1 (stereo not given),+
CN1CCC(N(C)Cc2coc3ccccc3c2=O)CC1,i
CCc1ccc(CN2CCC(N3CCN(c4ccccc4OC)CC3)CC2)cc1,i
CCOc1cc(CN2CCN(c3ccccc3OC)CC2)ccc1OC,i
CCCCNc1cc(C)nc(N2CCOCC2)n1,+
O=C(Nc1cccc(NC(=O)c2ccccc2F)n1)c1ccccc1F,i
